Reference: PubChem BioAssay (NCATS)
Records with an inconclusive call do not appear. Active and inactive are the calls of the source. Calls follow the shape of the dose curve; as a rule, active = well fitted cell-killing curve with a large enough effect; inconclusive = small, poorly fitted or top-dose-only effect, or effect the other way; inactive = flat fitted curve, though single readings scatter.

Assays:
Assay in all cases: Primary qHTS to identify gynecologic anti-cancer compounds using libraries of approved drugs and bioactive compounds (AID 1345084); also: nearly all actives have a fitted effect of over 55% in size
Settings in all cases: Gynecologic cancer cell panel viability, ATPlite luminescence, 48 h; series mostly up to 57.5 µM
OV90 = tested on: OV90
How it was run: (§1)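 In this quantitative HTS, cell killing is estimated from loss of ATP-dependent luciferase light. Cells see five compound concentrations over a 48 h exposure.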

PA-1 = tested on: PA-1
How it was run: as §1

Tov-21-G = tested on: Tov-21-G
How it was run: as §1

Tov112D = tested on: Tov112D
How it was run: as §1
% is scaled to controls: 0 for no effect and ±100 for the full control effect.

O=C(/C=C/c1ccc(O)cc1)O[C@@H]1C[C@@](O)(C(=O)O)C[C@@H](O)[C@@H]1O
inactive: Potency (OV90) | Potency (PA-1) | Potency (Tov-21-G) | Potency (Tov112D)

CC1(C)CC[C@]2(C(=O)O)CC[C@]3(C)C(=CCC4[C@@]5(C)CC[C@H](O[C@H]6O[C@H](C(=O)O)[C@@H](O)[C@H](O[C@@H]7O[C@H](CO)[C@H](O)[C@H](O)[C@H]7O)[C@H]6O)C(C)(C)C5CC[C@]43C)[C@@H]2C1 (some centres not stated)
inactive: activity change, negative = cytotoxicity (OV90) -6.58% [at 11.6 µM] | activity change, negative = cytotoxicity (PA-1) 2% [at 11.6 µM] | activity change, negative = cytotoxicity (Tov-21-G) 6.29% [at 11.6 µM] | activity change, negative = cytotoxicity (Tov112D) -0.0817% [at 11.6 µM]

O=C1C[C@@]2(C(=O)N1)C(=O)N(Cc1ccc(Br)cc1F)C(=O)c1cccn12
inactive: Potency (OV90) | Potency (PA-1) | Potency (Tov-21-G) | Potency (Tov112D)

O=C(O)c1ccnc2cc(-c3nc4ccccc4n3CCN3CCCCC3)sc12
inactive: Potency (OV90) | Potency (PA-1) | Potency (Tov-21-G) | Potency (Tov112D)

C=C[C@H]1[C@H](O[C@@H]2O[C@H](CO)[C@@H](O)[C@H](O)[C@H]2O)OC=C2C(=O)N3Cc4c([nH]c5ccccc5c4=O)[C@@H]3C[C@H]21
inactive: Potency (OV90) | Potency (PA-1) | Potency (Tov-21-G) | Potency (Tov112D)

O=C(Cn1c2ccccc2c2nc3n(c(=O)c21)CCS3)N1CCCC1
inactive: Potency (OV90) | Potency (PA-1) | Potency (Tov-21-G) | Potency (Tov112D)

COc1ccc([C@H]2OC[C@H]3[C@@H]2CO[C@@H]3c2ccc(O[C@@H]3O[C@H](CO)C(O)[C@H](O)[C@H]3O)c(OC)c2)cc1OC (some centres not stated)
inactive: Potency (OV90) | Potency (PA-1) | Potency (Tov-21-G) | Potency (Tov112D)

NC(=O)C(O[C@@H]1O[C@H](CO[C@@H]2O[C@H](CO)[C@@H](O)[C@H](O)[C@H]2O)[C@@H](O)[C@H](O)[C@H]1O)c1ccccc1 (some centres not stated)
inactive: Potency (OV90) | Potency (PA-1) | Potency (Tov-21-G) | Potency (Tov112D)
